From PubChem
Only some compounds are listed: those with a hit (about 2.8% of all), similar ones and a draw of the others.
SENP6 inh: SENP6 protease inhibitors, primary screen, biochemical, luminescence, uHTS; actives 1.8% (n = 330,000); Sentrin-specific protease 6 (Homo sapiens), Q9GZR1; Recombinant SENP6 catalytic domain, aminoluciferin luminescence; inhibition, % at 10 µM;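 active = inhibition above about 50% at the single tested dose, limit read from the data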
SENP7 inh: SENP7 protease inhibitors, primary screen, biochemical, luminescence, uHTS; actives 1.5% (n = 330,000); AID 434973, 2010; inhibition, % at 5 µM; recombinant SENP7, Z-RLRGG-aminoluciferin luminescence, 40 min;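 active = inhibition above about 50% at the single test dose, limit read from the data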
Target sequence (Q9BQF6 706-1050 limits assumed): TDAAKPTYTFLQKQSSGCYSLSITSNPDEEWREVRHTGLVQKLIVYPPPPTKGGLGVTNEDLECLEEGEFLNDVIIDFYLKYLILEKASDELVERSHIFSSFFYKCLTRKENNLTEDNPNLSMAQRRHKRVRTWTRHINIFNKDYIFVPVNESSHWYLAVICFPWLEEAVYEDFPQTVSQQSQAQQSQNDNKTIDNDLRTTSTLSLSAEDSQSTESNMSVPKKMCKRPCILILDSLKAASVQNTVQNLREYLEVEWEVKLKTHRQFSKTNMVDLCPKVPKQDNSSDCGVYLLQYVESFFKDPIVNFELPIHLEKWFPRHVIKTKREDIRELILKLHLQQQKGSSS
HSP90 refold inh: HSP90 inhibitors, primary screen, cell lysate, luminescence | Rabbit reticulocyte lysate, luciferase refolding luminescence, 3 h | inhibition, % at 5.6 µM | actives 0.91% (n = 290,000);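 active = inhibition above the screen-wide mean plus 3 SD, computed separately per campaign, cut at about 16% in these data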;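 also: inhibitors lower the luminescence because luciferase stays unfolded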
SENP8 block-1: SENP8 protease inhibitors, primary screen, biochemical, luminescence; Sentrin-specific protease 8 (Homo sapiens), Q96LD8; purified SENP8, Z-RLRGG-aminoluciferin cleavage; inhibition, % at 10 µM; actives 1.2% (n = 330,000); in the data active = inhibition above about 50%
Target sequence (Q96LD8 whole entry, looked up): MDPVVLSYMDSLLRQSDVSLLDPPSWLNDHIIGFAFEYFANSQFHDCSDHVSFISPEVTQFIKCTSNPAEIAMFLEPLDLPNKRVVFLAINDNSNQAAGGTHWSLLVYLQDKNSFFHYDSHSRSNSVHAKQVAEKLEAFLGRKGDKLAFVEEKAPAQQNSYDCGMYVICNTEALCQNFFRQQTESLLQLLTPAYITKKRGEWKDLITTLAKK
SENP8 block-2: human SENP8 protease inhibitors, primary screen, biochemical, fluorescence, Nedd8 protein substrate, uHTS. Sentrin-specific protease 8 (Homo sapiens), Q96LD8. recombinant SENP8. AID 602440, 2012. actives 0.64% (n = 360,000). inhibition, % at 20 µM; in the data active = inhibition mostly above about 40%, no sharp cut-off; inactive = mostly below about 27%
SENP8 conf: human SENP8 protease inhibitors, confirmation, biochemical, Nedd8 protein substrate, single concentration | shares compounds with SENP8 block-2 | purified SENP8, Nedd8-AMC/pro-Nedd8 cleavage fluorescence, 30 min | inhibition, % at 25 µM | actives 15% (n = 1,400); in the data active = inhibition mostly above about 39%, no sharp cut-off; inactive = mostly below about 34%
Of the large screens only hits and unclear results are named; the others gave an inactive call (follow-up assays come after a bar, where shown).

COc1ccc(OC)c(/C=C2\SC(=S)N(Cc3cccnc3)C2=O)c1	none
O=C(N/C(=C/c1ccc(Br)cc1)C(=O)N1CCCC1)c1cccs1	none
CCC(=O)c1ccc(OCc2cn(CC(=O)c3ccc(O)cc3)nn2)cc1	SENP8 block-2 32 (no result: SENP6 inh, SENP7 inh, HSP90 refold inh, SENP8 block-1) | SENP8 conf 41
O=C(c1ccc([N+](=O)[O-])o1)N1CCN(Cc2ccccc2)CC1	SENP8 block-2 42.4 | SENP8 conf inactive
Cc1cccc(-c2ccc3ncnc(NCc4cccs4)c3c2)c1	none (no result: HSP90 refold inh)
CCOC(=O)c1sc(NNC(=O)c2ccc(C)cc2)nc1C	none
CSc1ccccc1-c1nnc(-c2ccc(Cl)cc2Cl)o1	none
CN1C(=O)Cc2cc(S(=O)(=O)N3CCN(c4cccc(C(F)(F)F)c4)CC3)ccc21	none
COc1ccc(CCNC(=O)CSc2nc(=O)n3cc(C)ccc3n2)cc1OC	SENP8 block-2 61.6 (no result: HSP90 refold inh) | SENP8 conf inactive
O=C(Cn1nnc2ccccc2c1=O)NCCc1ccccc1	none
O=C(Nc1cccc(Cl)c1)Nc1nccs1	none
O=C(O)C1CCCCC1C(=O)Nc1ccc(OCc2ccccc2)cc1 (stereo not given)	none
O=c1c2ccccc2c(C=NCCc2ccccc2)c(O)n1Cc1ccccc1	SENP8 block-2 47 | SENP8 conf 51
Cc1[nH]n(-c2ccccc2)c(=O)c1N=Nc1ccc(Cl)cc1	none
O=C(Nc1c(-c2ccccc2)[nH][nH]c1=O)c1ccc(Br)cc1	SENP8 block-2 58 (no result: SENP6 inh, SENP7 inh, HSP90 refold inh, SENP8 block-1) | SENP8 conf inactive
Oc1ccc(N2CCN(Cc3ccc(OCCCN4CCCCC4)cc3)CC2)cc1	SENP8 block-2 40 | SENP8 conf inactive
CC1=NN(c2ccc(S(=O)(=O)O)cc2C)C(=O)C1	SENP8 block-2 69 | SENP8 conf inactive
COc1ccccc1NS(=O)(=O)c1ccc(N/N=C/c2ccccc2OCC(=O)O)c([N+](=O)[O-])c1	none
Cc1cc(NC(=O)C(C)C)ncc1NC(=O)c1cccc(F)c1	none
COc1ccc(Nc2ncnc3c2cnn3Cc2ccccc2)cc1	none
Cc1ccnn1CC(=O)N/N=C/c1cccs1	none
O=C(Nc1ccc(S(=O)(=O)N2CCCCC2c2cccnc2)cc1)c1ccccc1F (stereo not given)	none
COc1ccc(N(CC(=O)N2CCN(c3cccc(Cl)c3)CC2)S(=O)(=O)c2c(C)noc2C)cc1	none
O=C(CCC(=O)N1CCc2ccccc2C1)N1CCN(S(=O)(=O)c2ccccc2)CC1	SENP8 block-2 43 | SENP8 conf 64
COc1ccc(NC2CCCN(C(=O)CSc3ccccn3)C2)cc1OC (stereo not given)	SENP8 block-2 27.9 | SENP8 conf inactive
Cc1cc(C(=O)N/N=C/c2cccnc2)c(C)o1	SENP8 block-2 41 | SENP8 conf inactive
O=C(COc1ccccc1)c1ccccc1	none (no result: SENP6 inh, SENP7 inh, HSP90 refold inh, SENP8 block-1)
COc1ccc(N2C(=O)Cc3ccccc3C2=O)cc1	SENP8 block-2 84 | SENP8 conf inactive
Cc1ccc(C2c3[nH]c4ccccc4c3C[C@H]3C(=O)N(c4ccccc4C(=O)N4CCC[C@H]4C(=O)O)C(=O)N23)cc1 (stereo not given in full)	SENP8 block-2 43 | SENP8 conf inactive
Cc1ccc(C(=O)N/N=C\c2c(C)nn(-c3ccccc3)c2Cl)cn1	none
CCOc1ccc(CCNC(=O)C(C)n2nc(C)n3c(cc4occc43)c2=O)cc1OCC (stereo not given)	SENP8 block-2 42.2 | SENP8 conf inactive
Cc1cc[n+](-c2[nH]c(=O)sc2/C=N/NC([S-])=Nc2ccccc2)cc1C	none
O=C(N/N=C/c1ccc([N+](=O)[O-])o1)c1cc(-c2cccc(Br)c2)nc2ccccc12	SENP8 block-2 41 | SENP8 conf inactive
CCN(CC)C(=O)CSc1n[nH]c(=S)n1N	SENP8 block-2 44 | SENP8 conf inactive
COCCN=c1scc(-c2cc(OC)c(OC)c(OC)c2)n1/N=C/c1c(C)[nH]c2ccccc12	none
Cc1cc(=S)[nH]c2c(C)cccc12	SENP8 block-2 40 | SENP8 conf inactive
CC(=O)Nc1cc(ON=C(C)C)cc([N+](=O)[O-])c1	none
COc1cc(/C=C2\C(=O)ON=C2c2ccc(Cl)cc2)ccc1O	none (no result: HSP90 refold inh, SENP8 block-2)
O=c1[nH][nH]c(-c2ccccc2)c1-c1ccccc1	none (no result: SENP6 inh, SENP7 inh, HSP90 refold inh, SENP8 block-1)
O=Nc1c(-c2ccccc2)[nH]n(-c2ccccc2)c1=O	SENP8 block-2 47 | SENP8 conf inactive
O=C(/C=C/c1ccco1)Nc1ccccc1C(=O)Nc1cccc(C(=O)O)c1	none
O=[N+]([O-])c1ccc(-[n+]2ccc3ccccc3c2)c([N+](=O)[O-])c1	SENP8 block-2 46 (no result: HSP90 refold inh) | SENP8 conf inactive
CCc1nc(SCC(=O)N2CCCc3ccccc32)c2oc3ccccc3c2n1	SENP8 block-2 46 | SENP8 conf inactive
Cc1ccc(F)c(Oc2cc(NN3CCCCC3)c([N+](=O)[O-])cc2[N+](=O)[O-])c1	none
Cn1cc([C@]2(O)C(=O)Nc3ccccc32)c2ccccc21	none (no result: SENP6 inh, SENP7 inh, HSP90 refold inh, SENP8 block-1)
Cc1noc(NS(=O)(=O)c2ccc(NC(=O)CCC3CCCC3)cc2)c1C	SENP8 block-2 43 | SENP8 conf inactive
COc1ccc2oc(C(=O)OCC(=O)N3CC(C)OC(C)C3)c(C)c2c1 (stereo not given)	none
COc1ccc(CNC(=O)Nc2cc(C)cc(C)c2)cc1	SENP8 block-2 42.9 | SENP8 conf inactive
O=c1[nH]nc(CNc2ccc(O)cc2)c2ccccc12	SENP8 block-2 114 | SENP8 conf inactive
CN(C)S(=O)(=O)Oc1ccsc1C(=O)Nc1cccc(Cl)c1	none
O=[N+]([O-])c1ccc(/C=N\N2CCN(c3ccc(Cl)cc3)CC2)cc1	none
CC1=NN(Cc2ccccc2)C(=O)C1	SENP8 block-2 42.8 | SENP8 conf inactive
COC(=O)c1nn(-c2ccc(OC)cc2)c(=O)cc1NN	SENP8 block-2 57 | SENP8 conf inactive
O=C(O)c1ccccc1/C=N/NC(=S)NC1CCCCC1	SENP8 block-2 46.4 | SENP8 conf inactive
COc1cc(N(C(C)=O)c2ccc(O)c(C(=O)O)c2)c2ncccc2c1	SENP8 block-2 44 (no result: SENP6 inh, SENP7 inh, HSP90 refold inh, SENP8 block-1) | SENP8 conf 61
Cc1nc2c(C(=O)Nc3ccc(N4CCCC(O)C4)cc3)snc2c(=O)[nH]1 (stereo not given)	SENP8 block-2 57 | SENP8 conf inactive
COc1ccc(C(=O)Oc2ccc(C(C)=O)cc2)c(OC)c1	none
CC(C)(C)C(=O)N(CCN(C(=O)C(C)(C)C)c1ccccc1)c1ccccc1	none
Cc1cccc(-n2ccc(=O)c(C(=O)O)n2)c1	none
CCOC(=O)N[C@H](Cc1c[nH]c2ccccc12)C(=O)NC1CC1	none
